Out of some 68,000 compounds screened, about 2,700 (4%) showed an effect of 50% or more. The entries come from a sample that favours strong results as a whole.
Each molecule was assayed on Plasmodium berghei (assay: Screen against P. berghei liver stage (PbLuc), transformed with Luciferase, at 2uM). Settings: tested at 2 uM.
Type: functional, HepG2
Cc1nc2sccn2c1C(=O)N1CCc2c(nc(N)[nH]c2=O)C1 was tested, and the INHIBITION was -14.71%.
Cc1cc(N2CCOC(C)(C(=O)N(C)C)C2)ncn1 (configuration not stated) showed an INHIBITION of 58.29%.
Molecule Cc1ccsc1C(=O)NC(C)c1ccc2c(c1)CCC(=O)N2 (configuration not stated) has an INHIBITION of 0.48%.
Molecule CCN(CC)Cc1ccccc1NCc1c(C)noc1C has an INHIBITION of 71.91%.
Cc1cc(C)c(CNC(=O)NCc2ccc3c(c2)CCC3)c(=O)[nH]1 showed an INHIBITION of -7.02%.
In the case of O=C(c1cccnc1)N1CCN(c2ccnc3ccsc23)CC1, the INHIBITION is reported as 4.52%.
CCN(CC)C(=O)CN(C)CCn1nc2ccccn2c1=O gave an INHIBITION of 8.88%.
For Cc1nc(NC(=O)c2c(-n3cnnn3)sc3c2CCCC3)sc1C, the INHIBITION was 76.25%.
Cc1nc(N(C)C)ncc1C(=O)NCCc1csc(-c2ccncc2)n1 gave an INHIBITION of 40.05%.
For CC(C)NC(=O)N1Cc2nccn2CC(CN2CCCC2)C1 (configuration not stated), the INHIBITION was 2.5%.
Work on c1cnc(NCc2cncc3c2CCN(CC2CC2)C3)nc1 yielded an INHIBITION of 30.99%.
In the case of CSc1ccc(-c2noc(CN(Cc3ccccc3)C(C)C)n2)cc1, the INHIBITION is reported as 28.97%.
Work on O=C(c1cscn1)N1CCCC2(CCN2Cc2cccc(F)c2)C1 (configuration not stated) yielded an INHIBITION of 37.33%.
For CCOCCCNC(=O)NCc1c(C)nn(C)c1C, the INHIBITION was 6.4%.
Work on COc1ccc(CNC[C@H]2COCc3nc4cccnc4n32)cn1 yielded an INHIBITION of -8.63%.
With O=c1c(S(=O)(=O)N2CCCC2)cccn1Cc1ccccc1Cl the INHIBITION was 52.89%.
CS(=O)(=O)c1snnc1C1CCN(Cc2ccc3nccnc3c2)CC1 gave an INHIBITION of 28.67%.
Work on Cc1nccn1CC1CCCN1S(=O)(=O)Cc1ccon1 (configuration not stated) yielded an INHIBITION of 60.31%.
With CN(C)C(=O)c1nc2c(s1)CCCN2Cc1ccccc1 the INHIBITION was -4.2%.
For CC(=O)N1[C@H](CN(C)C)C[C@@H]2CN(C(=O)Cc3cccs3)CC[C@@H]21, the INHIBITION was 6.24%.
CC(O)CNC(=O)c1nc(Cc2c(Cl)cccc2Cl)no1 (configuration not stated) showed an INHIBITION of 20.71%.
With Fc1cccc(Cl)c1CN1CCC(c2n[nH]c3ncccc23)CC1 the INHIBITION was 53.65%.
In the case of Cc1nc(S(=O)(=O)N2CCc3[nH]nc(CCC(C)C)c3C2)cn1C, the INHIBITION is reported as 26.75%.
In the case of CS(=O)(=O)CCN1CCC(Nc2c(Cl)cccc2C#N)CC1, the INHIBITION is reported as -23.01%.
For Fc1ccc(CC2CCN(Cc3cscn3)CC2)cc1, the INHIBITION was -23.58%.
Cc1ccc2c(c1)C1(CCN(C(N)=O)CC1)CN2C(=O)N(C)C was tested, and the INHIBITION was -22.42%.
In the case of O=C(NCCn1cccc1)c1c(O)cc(F)cc1F, the INHIBITION is reported as -5.53%.
NC(=O)COc1ccc(CN2CCC(O)(CN3CCCCC3)C2)cc1Cl (configuration not stated) gave an INHIBITION of -32.93%.
Molecule CNc1oc(-c2cc(S(=O)(=O)N3CCCCCC3)c(C)o2)nc1C#N has an INHIBITION of 5.96%.
c1cncc(CN2CCCn3nnc(COCC4CC4)c3C2)c1 was tested, and the INHIBITION was 34.37%.
With CSc1ccc(NC(=O)COCc2ccccc2)nc1 the INHIBITION was 12.43%.
In the case of CCOc1ccc(CN2C(=O)CC3(CCCC3)C2=O)nc1, the INHIBITION is reported as -32.8%.
CC(C)CNC(=O)[C@H]1CCS(=O)(=O)[C@@H]2CN(Cc3cccnc3)C[C@H]12 showed an INHIBITION of 35.07%.
Work on CC(C)C(=O)NCC(=O)N(C)C1CCCN(CCc2ccccc2)C1 (configuration not stated) yielded an INHIBITION of 15.44%.
Cc1cccc(N2CCN(C(=O)Cc3ccccc3O)C(C)C2)n1 (configuration not stated) was tested, and the INHIBITION was 10.49%.
Molecule Nc1nnc(Cn2nnc(-c3ccccc3F)n2)s1 has an INHIBITION of 39.58%.
In the case of Cn1cnc2c1CCN(Cc1cccc(C(N)=O)c1)C2, the INHIBITION is reported as 74.87%.
With COCc1nn(CC2CC2)c2c1CN(Cc1ccco1)CC2 the INHIBITION was 38.09%.
Work on O=S1(=O)CCCN1Cc1coc(-c2cccs2)n1 yielded an INHIBITION of 21.33%.
CN(C)CC(=O)N1CCC2(CC1)COCCN(Cc1ccncc1)C2 showed an INHIBITION of 32.66%.
Cc1ccc(CN2C[C@@H](N(C)C)[C@H]3OCCC[C@H]32)o1 was tested, and the INHIBITION was 39.57%.
Work on Cc1nc(-c2ccncc2)ncc1C(C)NC(=O)Cn1ccccc1=O (configuration not stated) yielded an INHIBITION of 10.02%.
With Cn1cccc1C(=O)N1CC[C@H]2[C@H]1CCN2CC1CC1 the INHIBITION was -0.23%.
With O=C(C1CCCC1)N1CC2(CCN(C3COC3)C2)OCc2ccccc21 (configuration not stated) the INHIBITION was 12.39%.
O=C(O)c1cc(S(=O)(=O)Nc2cccc3c2OCCO3)c(Cl)cc1F showed an INHIBITION of -47.76%.
With CCCC1CCCN(C(=O)Nc2cccnc2OC)CC1 (configuration not stated) the INHIBITION was 0.73%.
For O=C(CN1CCOC(CNc2cccnn2)C1)NCc1ccccn1 (configuration not stated), the INHIBITION was 33.12%.
Cc1nsc(C(=O)NCCc2cccs2)n1 showed an INHIBITION of 55.25%.
In the case of CCS(=O)(=O)N1CCc2ccc(NC(=O)Nc3cccc(SC)c3)cc21, the INHIBITION is reported as 47.4%.
For COC(=O)c1ccc(CN(C)C(=O)c2cnsn2)cc1, the INHIBITION was -18.04%.
For CC=C(C)C(=O)NS(=O)(=O)c1ccc(C(F)(F)F)cn1, the INHIBITION was -31.15%.
O=C(c1sccc1C1CC1)N1CCN(c2nccs2)CC1 was tested, and the INHIBITION was -15.54%.
In the case of CCOC(=O)C1(Cc2ccccc2-c2ccccc2OC)CCNCC1, the INHIBITION is reported as 29.68%.
Cc1ccccc1N1CC(C)N(C(=O)CCn2cccn2)CC1=O (configuration not stated) was tested, and the INHIBITION was 51.08%.
Work on CNC(=O)Cc1ccc(NC(=O)NCc2nc(C)sc2C)cc1 yielded an INHIBITION of 45.82%.
O=C1[C@@H]2CC[C@@H](CN(c3ncnc4ccsc34)C2)N1CC1CC1 was tested, and the INHIBITION was 62.51%.
Work on Cc1cnc(-c2nc(-c3cccc(CN4CCOCC4)c3)no2)cn1 yielded an INHIBITION of 15.74%.
In the case of Cc1nccn1-c1ccccc1CNC(=O)c1cn(CCN)nn1, the INHIBITION is reported as -27.6%.
CC(C)N1CCCC(C(=O)N2CCN(c3nsc4ccccc34)CC2)C1 (configuration not stated) gave an INHIBITION of -52.08%.
In the case of CN(Cc1cccnc1)C[C@H]1OC[C@@H]2CCN(C(=O)C3CC3)C[C@@H]21, the INHIBITION is reported as 8.62%.
In the case of COCCC(=O)N1CCc2c(CNc3ncccn3)cncc2C1, the INHIBITION is reported as 17.77%.
For CCN(CC)c1nc(Nc2cccc(C(=O)O)c2)nc2ccccc12, the INHIBITION was 22.51%.
For CCOC(=O)NC(CNC(=O)c1ccccn1)CC(C)C (configuration not stated), the INHIBITION was -15.54%.
CCN(CC)c1nc2sc(C(=O)NCC(=O)OC)cc2s1 gave an INHIBITION of 5.1%.
Work on CN1CCC(N(C)CCC(=O)N2CCC(Oc3ccc(Cl)cc3)CC2)C1 (configuration not stated) yielded an INHIBITION of 8.75%.
Work on COC(=O)c1ccc2ccn(CC3CCCO3)c(=O)c2c1 (configuration not stated) yielded an INHIBITION of 52.21%.
With O=C(NCC1CCN(CCc2ccccc2)C1)NCC1(O)CCC1 (configuration not stated) the INHIBITION was -69.19%.
For COC(=O)CNC(=O)c1c(-n2cnnn2)sc2c1CCCC2, the INHIBITION was 17.26%.
CCN1CC2(CCOCC2)c2cc(NS(=O)(=O)CC)ccc21 showed an INHIBITION of 16.33%.
Molecule CCc1noc(C(C)Sc2nnc(C3CC3)n2CC(N)=O)n1 (configuration not stated) has an INHIBITION of 35.26%.
In the case of CCn1cnnc1C1CCN(C(=O)COc2ccccc2OC)CC1, the INHIBITION is reported as -16.51%.
Cc1ccsc1CNC(=O)CSc1nnc[nH]1 showed an INHIBITION of 5.98%.
Work on c1ccc(C2CCN(c3ncnc4c3CCNC4)CC2)cc1 yielded an INHIBITION of -3.14%.
With CCN(CC(=O)NCCc1nc(C)no1)Cc1ccc(Cl)cc1 the INHIBITION was -45.29%.
NC(=O)C1CCN(C(=O)NCc2ccccc2-n2cccn2)C1 (configuration not stated) was tested, and the INHIBITION was 32.41%.
With Cn1ncc2c1C(COCC1CC1)CN(C(=O)Cc1ccsc1)C2 (configuration not stated) the INHIBITION was 22.16%.
O=C(c1ccnnc1)N1C[C@@H]2COC[C@]2(COCC2CC2)C1 gave an INHIBITION of -57.61%.
Cc1cnc(C(=O)N2C[C@@H]3CC[C@H]2CN(Cc2cscn2)C3)[nH]1 showed an INHIBITION of -0.62%.
CCCS(=O)(=O)NC(C)C(=O)NCc1ccc(N2CCN(C)CC2)nc1 (configuration not stated) was tested, and the INHIBITION was -34.5%.
With Cc1nn(C)c2nc(NC(C)c3nnn[nH]3)sc12 (configuration not stated) the INHIBITION was -16.31%.
Cc1cccc(N2CC[C@@H]3CN(Cc4csc(C)n4)CCO[C@@H]3C2)n1 gave an INHIBITION of 25.87%.
O=C(Cc1ccccc1)N1CCOC(c2nc(-c3ncccn3)no2)C1 (configuration not stated) gave an INHIBITION of 0.18%.
In the case of O=C(CN1CCCc2sccc2C1=O)NC1CCc2nccn2C1 (configuration not stated), the INHIBITION is reported as -4.89%.
In the case of Cc1nnc(C(C)NCC2(c3c(F)cccc3F)CCCC2)o1 (configuration not stated), the INHIBITION is reported as 50.9%.
CC(C)NC(=O)[C@@H]1CC[C@@H]2[C@@H](CCN2Cc2cn(C)c3ccccc23)O1 was tested, and the INHIBITION was 29.43%.
In the case of O=C(CCc1ccco1)NS(=O)(=O)Cc1ccon1, the INHIBITION is reported as 50.59%.
With CCn1cc(NC(=O)Nc2ccc3c(c2)OCCO3)cn1 the INHIBITION was -27.62%.
CC1=Nc2c(c(=O)[nH]n2C2CCCCC2)C(c2cccnc2)S1 (configuration not stated) showed an INHIBITION of -30.12%.
Cc1ccc(NC2CCN(C(=O)c3sccc3C3CC3)CC2)nn1 was tested, and the INHIBITION was 3.38%.
COc1cc2c(cc1-c1nc3c(cnn3C(C)C)[nH]1)OCO2 was tested, and the INHIBITION was 60.13%.
With CN1CCN(C2CCN(Cc3nc(-c4ccoc4)no3)CC2)C1=O the INHIBITION was -17.31%.
CC(C)NC(=O)[C@@]12CCO[C@@H]1CCN(Cc1ccco1)C2 showed an INHIBITION of 16.63%.
For CC(C)C(O)C(C)(C)CNC(=O)NCc1ccc(-n2cncn2)cc1 (configuration not stated), the INHIBITION was 53.19%.
With Cc1nn2cccnc2c1C(=O)N1CCCC(n2ccnc2C)C1 (configuration not stated) the INHIBITION was 56.02%.
Molecule O=S(=O)(Cc1ccccc1)NCC1CCCN(Cc2cccs2)C1 (configuration not stated) has an INHIBITION of 64.35%.
In the case of Cn1cc(CN2CC[C@@H](NS(C)(=O)=O)[C@@H]2Cc2cccnc2)cn1, the INHIBITION is reported as -28.13%.
For Cc1ccc(N2CCN(C3CCc4ccccc4C3)CC2)nn1 (configuration not stated), the INHIBITION was 30.66%.
For CCN(CC)c1ncnc2c(C)nn(CC)c12, the INHIBITION was -25.59%.
C=c1ncsc1=C1NN=C(C2CCCN2C(=O)CCn2ccc(C)n2)O1 (configuration not stated) was tested, and the INHIBITION was -16.2%.
In the case of O=C(NCc1ccc(Br)c(F)c1)Nc1cn[nH]c1, the INHIBITION is reported as 2.31%.
Work on CN(C)CCN1C[C@@H]2CN(S(=O)(=O)c3ccccc3)C[C@@H]2C1=O yielded an INHIBITION of 19.16%.
Molecule COC(C)C(=O)NS(=O)(=O)c1cccc2cc(C)cnc12 (configuration not stated) has an INHIBITION of 73.31%.
Cc1ccc2c(c1)C(NCc1ncnn1C)CC2 (configuration not stated) showed an INHIBITION of 38.67%.
COc1cccc(-c2noc3c2CN(c2ncnc4c2CCC4)CC3)c1 gave an INHIBITION of 62.51%.
CC(C)C(C(=O)N1CCCN(c2cccnn2)CC1)n1cncn1 (configuration not stated) showed an INHIBITION of -0.6%.
In the case of COCCNc1nc2c(c(N3CCn4nc(C)cc4C3)n1)CCNCC2, the INHIBITION is reported as 51.19%.
Molecule Cc1ccc(CNC(=O)NC2CCN(CC(F)F)CC2)cc1 has an INHIBITION of -5.19%.

Source: ChEMBL document CHEMBL4513216, “Probing the Open Global Health Chemical Diversity Library for Multistage-Active Starting Points for Next-Generation Antimalarials” (ACS Infect Dis, 2020)
